Measured values from the supplement of paper PMC8253809.

Assays:
Assay in all cases: growth inhibition (% activity, log2 RLU normalised to DMSO / staurosporine); higher = more growth inhibition
Details in all cases: 33 µM
DIPGX29 = system: DIPGX29 (H3.3 K27M diffuse intrinsic pontine glioma line)
Outline: (§1)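 Approved drugs, at a single final concentration of about 33 μM, were applied in triplicate to pHGG cell lines and H9-derived neural stem cells for 7 days at 37 °C, 5% CO2. The growth-inhibition value is the replicate median of log2-transformed CellTiter-Glo luminescence normalised per plate to % activity between solvent and positive control wells.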

DIPGX37 = system: DIPGX37 (H3.3 K27M diffuse intrinsic pontine glioma line)
Outline: as §1

DIPGX7 = system: DIPGX7 (H3.3 K27M diffuse intrinsic pontine glioma line)
Outline: as §1

DIPGX9 = system: DIPGX9 (diffuse intrinsic pontine glioma line)
Outline: as §1

HGGX39 = system: HGGX39 (paediatric high-grade glioma line)
Outline: as §1

HGGX6 = system: HGGX6 (H3.3 G34R paediatric high-grade glioma line)
Outline: as §1

HNSC = system: HNSC
Outline: as §1

SUDIPGIV = system: SUDIPGIV (diffuse intrinsic pontine glioma line)
Outline: as §1

SUDIPGVI = system: SUDIPGVI (diffuse intrinsic pontine glioma line)
Outline: as §1

SUDIPGXIII = system: SUDIPGXIII (diffuse intrinsic pontine glioma line)
Outline: as §1

Structure (SMILES) | growth inhibition (DIPGX29) [%] | growth inhibition (DIPGX37) [%] | growth inhibition (DIPGX7) [%] | growth inhibition (DIPGX9) [%] | growth inhibition (HGGX39) [%] | growth inhibition (HGGX6) [%] | growth inhibition (HNSC) [%] | growth inhibition (SUDIPGIV) [%] | growth inhibition (SUDIPGVI) [%] | growth inhibition (SUDIPGXIII) [%]
CCCCCCCCCCCCCCCCCCCCCCO | 0.193 | 0.0924 | -0.407 | 0.0399 | -0.179 | 0.445 | 1.03 | -1.18 | 1.92 | 1.68
CCC(NC(C)C)C(O)c1ccc(O)c(O)c1 (stereo not given) | 2.91 | 3.09 | 1.03 | 1.97 | 2.82 | 5.22 | 3.15 | 1.08 | 5.58 | 1.21
CCOc1cc(N)c(Cl)cc1C(=O)NCC1CN(Cc2ccc(F)cc2)CCO1 (stereo not given) | -0.0532 | 1.06 | 0.919 | 1.54 | 1.87 | 0.0657 | 1.23 | 0.346 | 1.9 | 1.85
O=C([O-])CC(O)(CC(=O)[O-])C(=O)[O-].O=C([O-])CC(O)(CC(=O)[O-])C(=O)[O-].[Bi+3].[K+].[K+].[K+].[K+].[K+] | -1.08 | -0.559 | -0.17 | 0.156 | -0.856 | 0.952 | -0.691 | -1.2 | -0.266 | -15.3
Cc1cc(C#N)cc(C)c1Oc1nc(Nc2ccc(C#N)cc2)nc(N)c1Br | 3.55 | -3.38 | 9.93 | -0.625 | 6.72 | 6.05 | 35.3 | 1.55 | 15.5 | 27.6
Nc1c2ccccc2nc2ccccc12 | 17.5 | 1.87 | 5.31 | 20.4 | 12.2 | 14.7 | 58.1 | 14.3 | 5.87 | 0.896
COc1cc(NS(=O)(=O)c2ccc(N)cc2)nc(OC)n1 | 1.59 | 1.08 | 2.92 | 1.55 | 1.71 | 2.67 | 1.56 | 0.337 | 2.95 | -1.53
Cc1cccc(N(C)C(=S)Oc2ccc3ccccc3c2)c1 | -3.14 | -1.11 | -2.16 | -2.01 | -1.4 | -3.78 | -3.49 | -3.02 | -3.26 | 0.248
Nc1nc(=O)c2c([nH]1)NC[C@H](CNc1ccc(C(=O)N[C@@H](CCC(=O)O)C(=O)O)cc1)N2C=O | 1.44 | 1.17 | 2.14 | 0.677 | 1.92 | 0.872 | 35.4 | 2.82 | -2.53 | 0.25
COc1cc([C@@H]2c3cc4c(cc3[C@@H](O[C@@H]3O[C@@H]5CO[C@@H](c6cccs6)O[C@H]5[C@H](O)[C@H]3O)[C@H]3COC(=O)[C@H]23)OCO4)cc(OC)c1O | 22 | 1.57 | 29.9 | 47.9 | 14.2 | 23.6 | 59.9 | 48 | 10 | 20.7
N[C@H](C(=O)O)[C@H](O)c1ccc(O)c(O)c1 | -1.91 | -2.48 | -1.18 | -0.989 | -1.97 | -1.74 | -3.73 | -1.1 | -1.43 | -4.54
OC1(c2ccc(Cl)c(C(F)(F)F)c2)CCN(CCCC(c2ccc(F)cc2)c2ccc(F)cc2)CC1 | 22.5 | -5.49 | 5.28 | -1.11 | 4.1 | 4.08 | 71.6 | 4.36 | -7.48 | 51.7
Cc1cc(NS(=O)(=O)c2ccc(N)cc2)no1 | -4.18 | -1.05 | -1.62 | -1.67 | -2.37 | -4.13 | 1.76 | -3.28 | -3.16 | -0.124
CCOC(=O)c1c(CSc2ccccc2)n(C)c2cc(Br)c(O)c(CN(C)C)c12 | 0.0747 | -1.13 | 3.04 | 0.402 | 0.0757 | -2.62 | 53.4 | -4.36 | -8.38 | 3.61
O=C1CC[C@@H](C(=O)N2CSC[C@H]2C(=O)O)N1 | 2.29 | 1.19 | 1.62 | 1.89 | 3.63 | 2.97 | 2.12 | 1.86 | 2.32 | -0.296
COc1ccc2cc(CCC(C)=O)ccc2c1 | -3.29 | -0.34 | 1.11 | -2.24 | 0.174 | -2.89 | 31.7 | -0.544 | -8.13 | 3.04
CCOC(=O)[C@H](CCc1ccccc1)N[C@H]1CCc2ccccc2N(CC(=O)O)C1=O | -0.274 | -0.666 | 0.62 | -1.51 | -0.668 | -3.48 | 0.9 | -2.69 | -7.43 | -0.0284
C[N+](C)(CCOc1ccccc1)Cc1ccccc1.O=C([O-])c1cc2ccccc2cc1O | -1.73 | 0.336 | -2.4 | -0.621 | -1.29 | -2.23 | -1.38 | 2.44 | 1.1 | -1.56

Structure (SMILES) | growth inhibition (DIPGX29) [%] | growth inhibition (DIPGX37) [%] | growth inhibition (DIPGX7) [%] | growth inhibition (DIPGX9) [%] | growth inhibition (HGGX39) [%] | growth inhibition (HGGX6) [%] | growth inhibition (HNSC) [%] | growth inhibition (SUDIPGIV) [%] | growth inhibition (SUDIPGVI) [%] | growth inhibition (SUDIPGXIII) [%]
COc1ccc2cc1Oc1ccc(cc1)C[C@H]1c3c(cc4c(c3Oc3cc5c(cc3OC)CCN(C)[C@@H]5C2)OCO4)CCN1C | 1.78 | 2.93 | 1.55 | 1.36 | 3.95 | 0.797 | 3.27 | -0.21 | 3.68 | 1.63
CCCC(=O)Nc1ccc(OCC(O)CNC(C)C)c(C(C)=O)c1 (stereo not given) | -1.23 | -0.501 | -1.01 | -0.6 | -0.175 | 0.315 | -4.5 | -0.848 | -2.3 | -1.79
CC(=O)OCC(=O)[C@@]1(O)CC[C@H]2[C@@H]3CCC4=CC(=O)CC[C@]4(C)[C@H]3C(=O)C[C@@]21C | -5.36 | -1.7 | -1.09 | -3.1 | -6.61 | -4.47 | 6.87 | -5.64 | -7.69 | -0.171
C[C@H]1c2cccc(O)c2C(=O)C2=C(O)[C@]3(O)C(=O)C(C(N)=O)=C(O)[C@@H](N(C)C)[C@@H]3[C@@H](O)[C@@H]21 | 0.731 | -0.495 | 1.55 | 1.62 | 6.11 | 0.474 | 25.5 | 10.2 | -0.454 | -2.03
CC(=O)N[C@@H](CS)C(=O)O | -0.541 | 1.66 | 0.31 | -0.364 | -0.994 | -2.9 | 1.29 | 0.64 | 0.65 | 0.374
CCC[C@@H]1C[C@@H](C(=O)N[C@@H]([C@H]2O[C@H](SC)[C@H](O)[C@@H](O)[C@H]2O)[C@@H](C)O)N(C)C1 | -2.47 | 0.84 | -0.347 | 0.338 | -0.628 | -0.292 | 0.119 | 0.1 | -1.6 | 0.849
C=C[C@]1(C)C[C@@H](OC(=O)CSC(C)(C)CNC(=O)[C@H](N)C(C)C)[C@]2(C)[C@H](C)CC[C@]3(CCC(=O)[C@H]32)[C@@H](C)[C@@H]1O | 2.79 | 0.213 | 4.74 | 1.8 | 20.9 | 4.36 | 15.7 | 29.9 | 1.61 | 46.4
C[C@]12CC[C@@H]3c4ccc(O)cc4CC[C@H]3[C@@H]1CC[C@@H]2O | -1.16 | 1.54 | -0.611 | -0.154 | 0.663 | 2.45 | -4.69 | -0.561 | -3.66 | 1.49
O=c1[nH]c(=O)n([C@H]2C[C@H](O)[C@@H](CO)O2)cc1C(F)(F)F | -1.08 | 0.535 | -1.11 | 5.19 | 8.23 | -0.706 | 57.7 | 13.1 | -3.24 | 2.3
CC[C@H](C)[C@H](N)C1=N[C@H](C(=O)N[C@@H](CC(C)C)C(=O)N[C@H](CCC(=O)O)C(=O)N[C@H](C(=O)N[C@H]2CCCCNC(=O)[C@H](CC(N)=O)NC(=O)[C@@H](CC(=O)O)NC(=O)[C@H](Cc3cnc[nH]3)NC(=O)[C@@H](Cc3ccccc3)NC(=O)[C@H]([C@@H](C)CC)NC(=O)[C@@H](CCCN)NC2=O)[C@@H](C)CC)CS1 | 0.716 | -3.59 | 2.09 | -0.221 | 2.77 | -1.08 | 1.3 | 0.589 | -1.54 | -1.26
C[C@@H]1C[C@H]2[C@@H]3CCC4=CC(=O)C=C[C@]4(C)[C@@]3(Cl)[C@@H](O)C[C@]2(C)[C@@]1(OC(=O)c1ccco1)C(=O)CCl | 2.55 | 2.99 | 2.36 | 5.3 | 6.75 | 4.28 | 0.466 | 14.2 | 2.53 | -3.14
CC(C)(C#N)c1cc(Cn2cncn2)cc(C(C)(C)C#N)c1 | 1.13 | 0.615 | 0.764 | -0.00856 | 0.325 | 1.21 | 2.39 | -0.235 | 2.45 | 1.01
O=c1[nH]c(=O)n(C2CCCO2)cc1F (stereo not given) | -0.615 | 0.56 | -0.536 | -0.0713 | 1.51 | -0.669 | -0.796 | -1.49 | -0.356 | -6.49
CN1CCC[C@H]1c1cccnc1 | 0.174 | 0.939 | -1.09 | -1.61 | 2.08 | 0.579 | -0.787 | -0.338 | -0.198 | 1.09
OC(CNCC(O)C1CCc2cc(F)ccc2O1)C1CCc2cc(F)ccc2O1 (stereo not given) | 4.79 | 3.01 | 2.85 | 4 | 4.24 | 6.9 | 2.72 | 2.21 | -0.86 | 2.62
CO[C@H]1/C=C/O[C@@]2(C)Oc3c(C)c(O)c4c(O)c(c(/C=N/N5CCN(C6CCCC6)CC5)c(O)c4c3C2=O)NC(=O)/C(C)=C\C=C\[C@H](C)[C@H](O)[C@@H](C)[C@@H](O)[C@@H](C)[C@H](OC(C)=O)[C@@H]1C | 1.87 | 1.82 | 1.73 | 2.34 | 2.99 | 2.94 | 0.219 | -0.888 | 1.12 | 0.627
CN1C[C@@H]2C[C@H]1CN2c1cc2c(cc1F)c(=O)c(C(=O)O)cn2C1CC1 | 2.67 | 1.22 | 2.59 | 1.98 | 6.03 | 1.06 | 7.67 | 4.42 | 3.33 | 4.88
